# In PubChem BioAssay AID2284376 (EPA ToxCast):
# Activity calls are given as the source filed them. The calls were made as follows: active = hit-call score of the fitted dose curve at least 0.9, where 1 is the maximum; inactive = score below 0.9.
# Target: Peroxisome proliferator-activated receptor gamma (Homo sapiens) (UniProt P37231)
# Assay: ERF_TW_NR_COA_hPPARG: Eurofins (ERF) Nuclear Receptor (NR) Functional Coactivator Assay for human Peroxisome Proliferator-activated Receptor gamma (PPARg) Agonism, conducted at Taiwan lab site
# Procedure: ERF_TW_NR_COA_hPPARG is a biochemical, single-readout assay that uses extracted gene-proteins in a cell-free assay. Measurements were taken 16 hours after chemical dosing in a 96-well plate. See PPARgamma Human NHR Functional Agonist Coactivator Assay, Panlabs.ERF_TW_NR_COA_hPPARG is an assay component calculated from the ERF_TW_NR_COA_hPPARG assay. It is designed to measure FRET using a type of binding reporter as detected by fluorescence intensity of rosiglitazone with fluorimetry technology.Data from the assay component ERF_TW_NR_COA_hPPARG was analyzed at the assay endpoint, ERF_TW_NR_COA_hPPARG, in the positive analysis fitting direction relative to DMSO as the negative control and baseline of activity. Using a type of binding reporter, gain-of-signal activity can be used to understand changes in binding as they relate to gene PPARG. To generalize the intended target to other relatable targets, this assay endpoint is annotated to the nuclear receptor intended target family, where the subfamily is non-steroidal.
# Human recombinant PPARgamma receptors expressed in insect cells are used. […] Determination of the amount of complex formed is read spectrofluorimetrically (excitation: 337 nm, emission: 520/490 nm). Test compound-induced increase fluorescence by 50 percent or more (>/=50%) relative to 1 uM GW1929 response indicates possible PPARgamma receptor agonist activity. […]
# Peroxisome proliferator-activated receptor gamma (Homo sapiens), sequence (P37231 whole entry, looked up): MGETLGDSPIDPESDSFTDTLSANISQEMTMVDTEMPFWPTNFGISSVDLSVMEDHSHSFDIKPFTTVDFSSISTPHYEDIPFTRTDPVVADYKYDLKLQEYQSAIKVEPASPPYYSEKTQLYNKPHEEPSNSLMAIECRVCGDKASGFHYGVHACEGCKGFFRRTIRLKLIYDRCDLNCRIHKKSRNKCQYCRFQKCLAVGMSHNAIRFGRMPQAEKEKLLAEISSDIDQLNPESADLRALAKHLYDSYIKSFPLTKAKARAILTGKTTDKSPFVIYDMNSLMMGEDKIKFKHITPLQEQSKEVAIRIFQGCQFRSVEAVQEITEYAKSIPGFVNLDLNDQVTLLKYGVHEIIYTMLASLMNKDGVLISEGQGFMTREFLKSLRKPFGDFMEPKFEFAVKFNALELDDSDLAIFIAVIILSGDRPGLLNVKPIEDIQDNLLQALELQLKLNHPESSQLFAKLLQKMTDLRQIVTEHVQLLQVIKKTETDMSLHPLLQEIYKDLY
structure (smiles),measurement,value
O=S(=O)(O)C(F)(F)C(F)(F)C(F)(F)C(F)(F)C(F)(F)C(F)(F)C(F)(F)C(F)(F)F,outcome,inactive
